{"source": "paper PMC7819943", "about": "“Rice protein-binding microarrays: a tool to detect cis-acting elements near promoter regions in rice”", "note": "Over roughly 68,000 sequences, “fluorescence intensity (a.u.)” has its median near 9,100; the highest 2% begin near 16,000. For the sample, the highest values were picked, then their nearest neighbours and some sequences at random."}
{"biological_target": "OsWRKY34 (Oryza sativa, UniProt Q0JBA9 1-250)", "sequence (Q0JBA9 entry or part of it)": "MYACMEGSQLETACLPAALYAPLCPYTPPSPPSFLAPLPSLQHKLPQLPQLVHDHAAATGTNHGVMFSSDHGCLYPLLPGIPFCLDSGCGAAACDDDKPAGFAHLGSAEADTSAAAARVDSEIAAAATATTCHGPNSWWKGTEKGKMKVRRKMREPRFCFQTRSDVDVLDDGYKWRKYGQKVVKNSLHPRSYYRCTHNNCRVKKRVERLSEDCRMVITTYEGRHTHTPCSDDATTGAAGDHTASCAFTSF", "experiment": "protein-binding microarray (RPBM); PBS, 2% BSA, 51.3 ng/ul salmon testes DNA, 50 uM zinc acetate, 200 nM TF, 25 C, 1 h; high values mean tight binding", "settings": "protein: recombinant; tags: N-terminal polyhistidine and DsRed monomer fusion (pET32a); label: CyDye5-dUTP incorporated in the synthesized complementary strand; 3' TTTTT single-stranded linker to array surface; dsDNA, one strand shown", "in_short": "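The binding signal is fluorescence intensity per array feature (arbitrary units). Readings came from an Axon 4000B scanner after a washed, 2% BSA-blocked, double-stranded custom Agilent array had been incubated for 1 h at 25 °C with 200 nM protein and 50 µM zinc acetate. The protein was a Ni–NTA-purified transcription factor fused N-terminally to polyhistidine and DsRed, expressed in E. coli BL21-CodonPlus.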"}
{"sequence": "TTTAGTACGTGTTTGACCATTCGTCTTATTAAAAAAATTTCGGAGTCACCTAGTGCAG", "binding signal": "9130 fluorescence intensity (a.u.)"}
{"sequence": "GGGGTTATGGTGGATTTGGTGCTTTGGGGCATTATGTTTACGGAGTCACCTAGTGCAG", "binding signal": "13800 fluorescence intensity (a.u.)"}
{"sequence": "GAGGGAGTATTATCTTCTGAACATATGTTTGACCATTGGACGGAGTCACCTAGTGCAG", "binding signal": "8940 fluorescence intensity (a.u.)"}
{"sequence": "GGGGATTGGTTTGGTGTGGGTGTTTTGTGTGGGGATTGATCGGAGTCACCTAGTGCAG", "binding signal": "28100 fluorescence intensity (a.u.)"}
{"sequence": "TTCGGGGAGGGTTTTCGGGGACAGCAGCTGCGGGCTTAAACGGAGTCACCTAGTGCAG", "binding signal": "18700 fluorescence intensity (a.u.)"}
{"sequence": "AATGTATGACGCCGTTGACTTTTTGCCCAACGTTTGACCACGGAGTCACCTAGTGCAG", "binding signal": "38700 fluorescence intensity (a.u.)"}
{"sequence": "CATGTGTTTACTGGGGTGGTTGTTGTAACAAAATTGAGTACGGAGTCACCTAGTGCAG", "binding signal": "9360 fluorescence intensity (a.u.)"}
{"sequence": "TGCCAAGGACTGCATCTTCATCATTGCCTGGGTGTCCACCCGGAGTCACCTAGTGCAG", "binding signal": "8700 fluorescence intensity (a.u.)"}
{"sequence": "CCATTACCAGAACAGAACAGCAGGTTTTAACCTAACATTCCGGAGTCACCTAGTGCAG", "binding signal": "8110 fluorescence intensity (a.u.)"}
{"sequence": "AACCCATTTTCTGCTCTGCTCTTGCTTTGCTTTGCATTTCCGGAGTCACCTAGTGCAG", "binding signal": "14000 fluorescence intensity (a.u.)"}
{"sequence": "CTACGATCAGAAACAGCGGGGCGGGTTGGGAGGGAGTCCACGGAGTCACCTAGTGCAG", "binding signal": "15800 fluorescence intensity (a.u.)"}
{"sequence": "TCAAAATGTTCGACACCGTTGACTTTTTAACACATGTTTGCGGAGTCACCTAGTGCAG", "binding signal": "14400 fluorescence intensity (a.u.)"}
{"sequence": "ATATTTGACACCGTTGACTTTTTAGCACATGTTTGACTGTCGGAGTCACCTAGTGCAG", "binding signal": "33000 fluorescence intensity (a.u.)"}
{"sequence": "GGGGATTTTTGTACGCTCACGGCATTTTTTTTGTCAGCGACGGAGTCACCTAGTGCAG", "binding signal": "17500 fluorescence intensity (a.u.)"}
{"sequence": "GCGAGAGGGGACTGGGGAGGGGAGGGGCGGCGCTCGCTGGCGGAGTCACCTAGTGCAG", "binding signal": "12500 fluorescence intensity (a.u.)"}
{"sequence": "TGTTTGACCGTTCGTCTTATTAAAATTTTTTTGTGAAATACGGAGTCACCTAGTGCAG", "binding signal": "8610 fluorescence intensity (a.u.)"}
{"sequence": "ACCTTTTTAAATATTTGACACTGTCGACTTTTTAGCACATCGGAGTCACCTAGTGCAG", "binding signal": "9730 fluorescence intensity (a.u.)"}
{"sequence": "CCTCGCTCCGTCGCTCACAACCCGTCTCCTGCTCGATCCGCGGAGTCACCTAGTGCAG", "binding signal": "9140 fluorescence intensity (a.u.)"}
{"sequence": "TGACTTTTTAGCATATGTTTGACCGTTCGTCTTATTCAAACGGAGTCACCTAGTGCAG", "binding signal": "13600 fluorescence intensity (a.u.)"}
{"sequence": "CACCACCTTTGTTTGCTGCTCTCCATTTTTTTTCTTCGTTCGGAGTCACCTAGTGCAG", "binding signal": "10200 fluorescence intensity (a.u.)"}
{"sequence": "TTTACATATCTATCTTTTTTTTTTGTTTTTTCTCGCTTTTCGGAGTCACCTAGTGCAG", "binding signal": "8460 fluorescence intensity (a.u.)"}
{"sequence": "GTTCTCTAGCCGCTTGTGATACTCGCAATCCTAAACCACGCGGAGTCACCTAGTGCAG", "binding signal": "8410 fluorescence intensity (a.u.)"}
{"sequence": "ATGTTTTTTTTTGGGTCGCTTTCTTTGTGTGTGTATATATCGGAGTCACCTAGTGCAG", "binding signal": "16400 fluorescence intensity (a.u.)"}
{"sequence": "GTCGTTGACTTTTTAACCACAACGTTTGACCATTCGTCTTCGGAGTCACCTAGTGCAG", "binding signal": "21800 fluorescence intensity (a.u.)"}
{"sequence": "GCCATATTATTTTTCCTTTGTCCTAATTAATGTTAGAAATCGGAGTCACCTAGTGCAG", "binding signal": "9440 fluorescence intensity (a.u.)"}
{"sequence": "CTCCGTTTGTAAATATTTGACGCCGTTGACTTTTTAAAATCGGAGTCACCTAGTGCAG", "binding signal": "22700 fluorescence intensity (a.u.)"}
{"sequence": "TTTTCTTTTTTCCCGCACTTTCTTTTCTTCCCGGAGATGTCGGAGTCACCTAGTGCAG", "binding signal": "8400 fluorescence intensity (a.u.)"}
{"sequence": "CGGCTAGGGACGGGGACGACGCCGGAGTGGGTGGGGAAGGCGGAGTCACCTAGTGCAG", "binding signal": "8680 fluorescence intensity (a.u.)"}
{"sequence": "CTAAATATTTGACGCCGTTGACTTTTTAAAACATGTTTGACGGAGTCACCTAGTGCAG", "binding signal": "30500 fluorescence intensity (a.u.)"}
{"sequence": "GCTCCACCTACTCCGCTCCCCTCTGCTCGGCTGCTCCCATCGGAGTCACCTAGTGCAG", "binding signal": "8470 fluorescence intensity (a.u.)"}
{"sequence": "TGGGTCTCTTGGGGTCGGTGGGGCGGTCGTCGTCCGTGCCCGGAGTCACCTAGTGCAG", "binding signal": "11400 fluorescence intensity (a.u.)"}
{"sequence": "ATATCTGCTTCTACGTCGTCTACGAAGCCGCCGAGACGTCCGGAGTCACCTAGTGCAG", "binding signal": "9320 fluorescence intensity (a.u.)"}
{"sequence": "GAGTTCGGCCTTTCCGGTTTCCGGTTGTGTTGTGAGGAGTCGGAGTCACCTAGTGCAG", "binding signal": "10600 fluorescence intensity (a.u.)"}
{"sequence": "TTTTATAATATGTTATTGTAGCAGTTTTTGTGAGCTATTACGGAGTCACCTAGTGCAG", "binding signal": "8100 fluorescence intensity (a.u.)"}
{"sequence": "CACTGCCACTCGCCACCCAGCTCCGTCCTATGCCTCCGCGCGGAGTCACCTAGTGCAG", "binding signal": "12400 fluorescence intensity (a.u.)"}
{"sequence": "TCCCTAAATATTTGACGCCATTGACTTTTTTAAACATGTTCGGAGTCACCTAGTGCAG", "binding signal": "11200 fluorescence intensity (a.u.)"}
{"sequence": "TGTCCGCCACGCTCTCGCCATCTGCCTGTACCACTAATCTCGGAGTCACCTAGTGCAG", "binding signal": "22500 fluorescence intensity (a.u.)"}
{"sequence": "TTGACACCGTTGACTTTTTAGTACATGTTTGACCGTTCGTCGGAGTCACCTAGTGCAG", "binding signal": "41400 fluorescence intensity (a.u.)"}
{"sequence": "TTGAACCCTGCTCTCAGCTGAGCACCATGCAATAACTGTCCGGAGTCACCTAGTGCAG", "binding signal": "8270 fluorescence intensity (a.u.)"}
{"sequence": "CTTATTTAGTTGGGGAAAATTTTTGGGTTTGTTTGTCACACGGAGTCACCTAGTGCAG", "binding signal": "11600 fluorescence intensity (a.u.)"}
{"sequence": "ATCCCGGCCTGCTCTTGCGCTTTGACTTTTTGTAGAGTTTCGGAGTCACCTAGTGCAG", "binding signal": "18200 fluorescence intensity (a.u.)"}
{"sequence": "CCAATTTTTTTTTCTCCTTTTGCTTTTTTTCATCAAGAACCGGAGTCACCTAGTGCAG", "binding signal": "8740 fluorescence intensity (a.u.)"}
{"sequence": "ATATATATATATATATATATATATATATATATGTATGTATCGGAGTCACCTAGTGCAG", "binding signal": "10100 fluorescence intensity (a.u.)"}
{"sequence": "TTCAAAATGTTTGACACCGTTGACTTTTTAACACATGATCCGGAGTCACCTAGTGCAG", "binding signal": "32400 fluorescence intensity (a.u.)"}
{"sequence": "CTCTACTTCTAATGTTCCTTATTTTTTTTCCGAGTTTCTACGGAGTCACCTAGTGCAG", "binding signal": "9390 fluorescence intensity (a.u.)"}
{"sequence": "GCGGGGTTGATTTCTGACTGAGATTTTGTTTTTCTTTTCTCGGAGTCACCTAGTGCAG", "binding signal": "14000 fluorescence intensity (a.u.)"}
{"sequence": "GGGAGCGGCGGAGGAGGAGGGCGCGGCGGCGGTGGGGTGGCGGAGTCACCTAGTGCAG", "binding signal": "18100 fluorescence intensity (a.u.)"}
{"sequence": "TGGATTTGGCGGCGGCGGCGGCTTCGAGGGGAGGGGCTCTCGGAGTCACCTAGTGCAG", "binding signal": "15300 fluorescence intensity (a.u.)"}
{"sequence": "TAAGACGTTTTGACTTTGGTCAAACTGTTTGGTCAAAGTCCGGAGTCACCTAGTGCAG", "binding signal": "10600 fluorescence intensity (a.u.)"}
{"sequence": "CTATTTTGGCCACTCGGGAGATGGTGTTGTTTCTGAATTTCGGAGTCACCTAGTGCAG", "binding signal": "8180 fluorescence intensity (a.u.)"}
{"sequence": "CTTGCACGCGACGGCCTGGCATTTGTGTACGGCACCGCCCCGGAGTCACCTAGTGCAG", "binding signal": "8030 fluorescence intensity (a.u.)"}
{"sequence": "TGCCAATGCCAGGGTTTTCGTCGGTTTTACATAAATTAACCGGAGTCACCTAGTGCAG", "binding signal": "8500 fluorescence intensity (a.u.)"}
{"sequence": "GTTTTCTTTCTTTTTTTTTTCCACCTGTCGCACTGTACATCGGAGTCACCTAGTGCAG", "binding signal": "11800 fluorescence intensity (a.u.)"}
{"sequence": "AATCTATCCCAGCCTAAATCTCACTGTTTCATGCACAACTCGGAGTCACCTAGTGCAG", "binding signal": "8350 fluorescence intensity (a.u.)"}
{"sequence": "TGCATCTCGCCTTATCCCCGCGCCGGCGCTAGGCGAATCGCGGAGTCACCTAGTGCAG", "binding signal": "8340 fluorescence intensity (a.u.)"}
{"sequence": "CGAGAAGGGGATGGGGAGGAGGAGAGGGAGCGGGAGAGGGCGGAGTCACCTAGTGCAG", "binding signal": "10100 fluorescence intensity (a.u.)"}
{"sequence": "GGCGGGGCAGACGGAGGCCGACGGCTGCAGCGGGCTGGGGCGGAGTCACCTAGTGCAG", "binding signal": "9010 fluorescence intensity (a.u.)"}
{"sequence": "TCCTTAGCTCCGCGGATTTGTTCACCATCACCACCATCACCGGAGTCACCTAGTGCAG", "binding signal": "8780 fluorescence intensity (a.u.)"}
{"sequence": "TCCTTGTATGAATCCATTGCCTTGCTTCTGCTTGCCCATTCGGAGTCACCTAGTGCAG", "binding signal": "8530 fluorescence intensity (a.u.)"}
{"sequence": "GATTGATTATCCTTTTCTTAAACTATTTTCCTGTTTTTCACGGAGTCACCTAGTGCAG", "binding signal": "13200 fluorescence intensity (a.u.)"}
